Measured values taken from PubChem BioAssay (NCATS).
Inconclusive results are not listed. Activity calls are given as the source filed them. Unless noted, calls come from the whole dose curve; as a rule, active = well fitted curve in the direction sought with a large enough effect; inconclusive = small, poorly fitted or top-dose-only effect, or another doubt; inactive = no such curve, though single readings can be large; an effect the other way counts as inactive or inconclusive.

Columns and labels:
[1] = qHTS Assay for Lipid Storage Modulators (AID 1519; calls by dose curve; note: potency is the fitted concentration of half-maximal effect; for activity change, negative = inhibition: % is set by controls: 0 for no effect and ±100 for the full control effect); conditions: Drosophila S3 cells, BODIPY lipid droplet/cell ratio, laser cytometry, cells loaded with oleic acid; for activity change, negative = inhibition: at 57.5 µM (top of the series)
Procedure, shortened: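 Cells seeded at 5,000 per well were treated with compounds over a concentration series and loaded with oleic acid (400 uM, as added). Lipid droplet fluorescence (488 nm excitation, 500-530 nm channel) was read by laser-scanning cytometry and normalized to 20 uM Triacsin C.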

[2] = molecular target: DNA dC->dU-editing enzyme APOBEC-3G (Homo sapiens) (UniProt Q9HC16); experiment: qHTS for inhibitors of Vif-A3G interactions: Validation (AID 588379); conditions: Vif-A3G protein interaction assay; series mostly up to 46.1 µM; note: 0% is about no effect
Chain of DNA dC->dU-editing enzyme APOBEC-3G (Homo sapiens) (Q9HC16 whole entry, looked up): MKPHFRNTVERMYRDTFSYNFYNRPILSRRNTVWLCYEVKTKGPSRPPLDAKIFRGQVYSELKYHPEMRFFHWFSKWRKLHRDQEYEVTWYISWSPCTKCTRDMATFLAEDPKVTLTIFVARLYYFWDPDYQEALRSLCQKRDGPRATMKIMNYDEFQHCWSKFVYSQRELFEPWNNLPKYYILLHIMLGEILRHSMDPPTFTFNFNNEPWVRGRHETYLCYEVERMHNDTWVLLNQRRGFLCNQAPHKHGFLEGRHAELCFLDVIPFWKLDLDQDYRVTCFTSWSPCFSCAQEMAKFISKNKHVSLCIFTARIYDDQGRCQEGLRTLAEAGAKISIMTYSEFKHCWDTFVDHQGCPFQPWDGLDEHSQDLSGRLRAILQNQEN
Procedure, shortened: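 HeLa cells stably expressing Vif and A3G-eYFP, 700 cells/well, incubated overnight at 37 deg C, then exposed to compound overnight at 37 deg C. Inhibition of Vif-mediated degradation read as increased yellow fluorescence (Ex 488/Em 500-530) by laser-scanning cytometry.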

[3] = molecular target: Cytochrome P450 3A4 (Homo sapiens) (UniProt P08684); experiment: qHTS Assay for Inhibitors and Substrates of Cytochrome P450 3A4 (AID 884); conditions: recombinant CYP3A4, Luciferin-PPXE luminescence; series mostly up to 57.1 µM; note: nearly all actives have a fitted effect of over 50% in size; note: potency is the fitted concentration of half-maximal effect; for activity change, negative = inhibition: % is set by controls: 0 for no effect and ±100 for the full control effect
Chain of Cytochrome P450 3A4 (Homo sapiens) (P08684 whole entry, looked up): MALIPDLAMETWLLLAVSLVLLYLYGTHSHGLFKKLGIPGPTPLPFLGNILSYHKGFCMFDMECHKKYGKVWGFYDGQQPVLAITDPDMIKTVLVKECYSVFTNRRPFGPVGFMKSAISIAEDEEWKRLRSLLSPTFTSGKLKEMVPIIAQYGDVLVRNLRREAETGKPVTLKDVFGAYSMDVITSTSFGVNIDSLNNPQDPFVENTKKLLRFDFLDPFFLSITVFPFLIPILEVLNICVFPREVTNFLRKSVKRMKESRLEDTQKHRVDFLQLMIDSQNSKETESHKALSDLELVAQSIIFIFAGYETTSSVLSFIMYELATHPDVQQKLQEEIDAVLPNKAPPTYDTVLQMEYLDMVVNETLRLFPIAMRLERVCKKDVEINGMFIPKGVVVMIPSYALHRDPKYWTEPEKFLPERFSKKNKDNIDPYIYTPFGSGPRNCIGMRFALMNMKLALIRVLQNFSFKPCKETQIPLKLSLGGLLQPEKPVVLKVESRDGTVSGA
Procedure, shortened: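 20 nM human CYP3A4 with 25 uM Luciferin-PPXE (at KM) in 200 mM KPO4, preincubated 10 min with compound; NADPH regeneration started a 60 min RT reaction. Luciferin detected by luminescence, normalized to 57 uM ketoconazole as full inhibition.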

[4] = molecular target: Cytochrome P450 3A4 (Homo sapiens) (UniProt P08684); experiment: qHTS Assay for Activators of Cytochrome P450 3A4 (AID 885); conditions: recombinant CYP3A4, Luciferin-PPXE luminescence, 60 min; series mostly up to 57.1 µM; note: nearly all actives have a fitted effect of over 65% in size; note: potency is the fitted concentration of half-maximal effect
Procedure, shortened: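 Quantitative HTS format: compounds preincubated with 20nM human CYP3A4 and Luciferin-PPXE substrate at KM, reaction started by NADPH regeneration, stopped after 60 min, luciferase luminescence read 20 min later.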

[5] = Confirmation and Secondary Assay for Modulators of Hemoglobin Beta Chain Splicing at IVS2 654 locus (AID 910); conditions: HeLa EGFP-654 splicing reporter, GFP fluorescence, 48 h; series mostly up to 46.1 µM;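 note: HeLa cells stably carrying EGFP split by mutant beta-globin IVS2-654 intron; % of control where 0% means no effect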
Procedure, shortened: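 HeLa cells stably expressing EGFP interrupted by β-globin IVS2-654 intron, seeded overnight in Opti-MEM/2% FCS, then treated 2 days at 37 °C. Restored splicing read as total peak GFP intensity per well by laser scanning cytometry (488 nm excitation, 500–520 nm emission); 500 nM antisense PNA as control.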

[6] = Confirmation and Secondary Assay for Modulators of Hemoglobin Beta Chain Splicing at IVS2 705 locus (AID 930); conditions: HeLa EGFP-705 splicing reporter, GFP fluorescence, 48 h; series mostly up to 46.1 µM;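 note: HeLa cells stably expressing the EGFP-705 splicing reporter; % of control where 0% means no effect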
Procedure, shortened: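 Restored EGFP fluorescence after 2-day compound exposure reports splicing correction in IVS2-705 EGFP reporter HeLa cells; positive control was 500 nM splice-blocking PNA oligo. Signal measured as well total peak GFP intensity (488 nm excitation).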

[7] = molecular target: Ubiquitin carboxyl-terminal hydrolase 1 (Homo sapiens) (UniProt O94782); experiment: Inhibitors of USP1/UAF1: Pilot qHTS (AID 504865); conditions: purified USP1/UAF1, Ub-rhodamine cleavage fluorescence; series mostly up to 114 µM;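 note: rhodamine fluorescence freed from ubiquitin-rhodamine substrate followed over time; top concentration of the series differs between compounds; % is set by controls: 0 for no effect and ±100 for the full control effect; nearly all actives have a fitted effect of over 35% in size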
Chain of Ubiquitin carboxyl-terminal hydrolase 1 (Homo sapiens) (O94782 whole entry, looked up): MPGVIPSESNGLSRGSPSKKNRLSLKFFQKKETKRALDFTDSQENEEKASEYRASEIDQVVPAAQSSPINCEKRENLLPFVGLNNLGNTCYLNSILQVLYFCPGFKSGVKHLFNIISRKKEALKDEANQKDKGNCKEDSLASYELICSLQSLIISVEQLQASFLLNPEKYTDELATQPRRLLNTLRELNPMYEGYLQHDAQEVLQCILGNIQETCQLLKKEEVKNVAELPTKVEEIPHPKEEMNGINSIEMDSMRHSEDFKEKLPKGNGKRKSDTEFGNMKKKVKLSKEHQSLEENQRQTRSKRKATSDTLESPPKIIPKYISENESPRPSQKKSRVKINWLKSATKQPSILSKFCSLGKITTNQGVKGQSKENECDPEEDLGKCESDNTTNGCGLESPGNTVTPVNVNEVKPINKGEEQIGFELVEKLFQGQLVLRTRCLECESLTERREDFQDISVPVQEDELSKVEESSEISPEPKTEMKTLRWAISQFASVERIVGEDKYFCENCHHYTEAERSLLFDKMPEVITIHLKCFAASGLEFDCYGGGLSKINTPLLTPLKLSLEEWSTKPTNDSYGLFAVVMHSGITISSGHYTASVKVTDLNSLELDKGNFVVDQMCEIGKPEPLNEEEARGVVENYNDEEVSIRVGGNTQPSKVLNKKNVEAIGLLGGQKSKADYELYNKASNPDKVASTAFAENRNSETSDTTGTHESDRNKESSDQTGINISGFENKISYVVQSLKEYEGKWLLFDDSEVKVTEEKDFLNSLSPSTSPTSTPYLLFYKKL
Procedure, shortened: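 In 50mM HEPES pH 7.8 containing 0.5mM EDTA, 1mM TCEP, 0.1 mg/ml BSA and 0.01% Tween-20, 1nM USP1/UAF1 is exposed to compound for 15 min, then Ub-Rho (150nM final) is added and fluorescence is read over time.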

[8] = molecular target: Luciferin 4-monooxygenase (Photinus pyralis) (UniProt P08659); experiment: Biochemical firefly luciferase enzyme assay for NPC (AID 624030);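 note: purified P. pyralis luciferase at 10 nM with luciferin and ATP substrate; 0% = DMSO and -100% = full luciferase inhibition by PTC124 control; nearly all actives have a fitted effect of over 70% in size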; conditions: purified P. pyralis luciferase, luminescence, 5 min; series mostly up to 24.9 µM
Chain of Luciferin 4-monooxygenase (Photinus pyralis) (P08659 whole entry, looked up): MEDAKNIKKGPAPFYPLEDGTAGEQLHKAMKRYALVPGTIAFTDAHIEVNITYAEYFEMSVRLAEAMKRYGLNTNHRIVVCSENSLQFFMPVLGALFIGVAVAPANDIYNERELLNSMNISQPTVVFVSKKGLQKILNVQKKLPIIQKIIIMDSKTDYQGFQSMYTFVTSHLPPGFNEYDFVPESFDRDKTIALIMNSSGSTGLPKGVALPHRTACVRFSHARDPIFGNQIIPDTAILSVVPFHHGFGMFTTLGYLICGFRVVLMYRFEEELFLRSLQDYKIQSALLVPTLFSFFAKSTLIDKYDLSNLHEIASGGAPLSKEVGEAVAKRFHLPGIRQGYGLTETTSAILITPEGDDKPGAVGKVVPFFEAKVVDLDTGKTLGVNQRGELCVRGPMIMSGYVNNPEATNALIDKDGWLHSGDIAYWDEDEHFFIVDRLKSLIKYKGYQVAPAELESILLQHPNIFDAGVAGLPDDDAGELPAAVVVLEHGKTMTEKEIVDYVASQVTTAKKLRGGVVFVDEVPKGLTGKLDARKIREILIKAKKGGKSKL
Procedure, shortened: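 Purified P. pyralis luciferase at 10 nM in 50 mM Tris Acetate (final), luminescence read within 5 minutes of enzyme addition to compounds. Activity normalised to PTC124 versus DMSO; concentration-response curves classed by r2, magnitude and activity.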

[9] = measured here: cell count channel max response
[10] = measured here: lipid channel max response

Row | SMILES | activity change, negative = inhibition [1] | max response [1, 9] [%] | max response [1, 10] [%] | outcome [2] | Potency [3] | Potency [4] | Potency [5] | Potency [6] | Potency [7] | Potency [8] | Potency [1]
1 | CCC(C)C(=O)O[C@H]1C[C@@H](C)C=C2C=C[C@H](C)[C@H](CC[C@@H]3C[C@@H](O)CC(=O)O3)C21 (stereo partly drawn) | -9.81% (inactive) | 22 | 13.2 | inactive | – | – | – | – | – | – | –
2 | CC1OC(OCC2OC(Oc3c(-c4ccc(O)c(O)c4)oc4cc(O)cc(O)c4c3=O)C(O)C(O)C2O)C(O)C(O)C1O (stereo not drawn) | -1.77% (inactive) | -20.3 | -20.8 | inactive | – | – | – | – | – | – | –
3 | CC(C)C1=CC2=CC[C@@H]3[C@@](C)(C(=O)O)CCC[C@]3(C)C2CC1 (stereo partly drawn) | 0.573% (inactive) | -0.0856 | -0.672 | inactive | inactive | – | – | – | – | – | –
4 | CCOC(=O)c1c(C)cc(O)cc1O | 13% (inactive) | -2.16 | 14.3 | – | 25.1 µM (active) | inactive | inactive | inactive | – | – | –
5 | C[C@@H]1C(=O)O[C@H]2[C@@H](O)[C@@]34[C@H]5CC(C(C)(C)C)[C@]36[C@@H](OC(=O)[C@@H]6O)O[C@@]4(C(=O)O5)[C@@]12O (stereo partly drawn) | 7.16% (inactive) | -2.81 | 2.02 | inactive | – | – | – | – | – | – | –
6 | CCN(CC)Cc1ccc(Nc2ccnc3cc(Cl)ccc23)cc1O | -0.352% (inactive) | 18.7 | 21.7 | – | inactive | 7.94 µM (active) | inactive | inactive | – | – | –
7 | O=c1c2ccccc2oc2cc(O)c(C3COCC(CO)C(O)C(O)C3O)c(O)c12 (stereo not drawn) | 16.5% (inactive) | 22.8 | 36.9 | inactive | inactive | – | – | – | – | – | –
8 | C[C@]12CCC(=O)C=C1CCC1C2C(O)C[C@]2(C)C1CC[C@]2(O)C(=O)CO (stereo partly drawn) | 12.8% (inactive) | 7.87 | 21.1 | – | – | – | inactive | inactive | inactive | – | –
9 | CC[C@@H]1OC(=O)[C@@H](C)[C@H](O[C@H]2C[C@@](C)(OC)[C@@H](O)[C@H](C)O2)C(C)[C@H](O[C@H]2O[C@@H](C)C[C@@H](N(C)C)[C@@H]2O)[C@@](C)(O)C[C@H](C)C(=O)[C@@H](C)[C@H](O)[C@@]1(C)O (stereo partly drawn) | 6.26% (inactive) | 3.51 | 7.04 | inactive | 15.8 µM (active) | inactive | – | – | – | – | –
10 | NC(=O)NCCC[C@H](N)C(=O)O | -0.41% (inactive) | -16.4 | -15.2 | inactive | inactive | – | – | – | – | – | –
11 | COc1ccc2c(c1)OCC(Cc1ccc(O)c(OC)c1)C2=O (stereo not drawn) | 13.3% (inactive) | 8.4 | 29.2 | – | 2 µM (active) | inactive | inactive | inactive | – | – | –
12 | O=C(O)CCCCC1SCC2NC(=O)NC21 (stereo not drawn) | 0.834% (inactive) | 11.8 | 16 | – | inactive | – | inactive | inactive | – | inactive | –
13 | COC(=O)[C@]1(C)CCC[C@]2(C)c3ccc(C(C)C)cc3C(=O)CC12 (stereo partly drawn) | 1.78% (inactive) | 15.8 | 18.5 | – | 25.1 µM (active) | inactive | inactive | inactive | – | – | –
14 | COc1c(-c2coc3cc4c(cc3c2=O)CC(O)C(C)(C)O4)ccc2c1C=CC(C)(C)O2 (stereo not drawn) | – | -20.3 | -70.3 | – | inactive | 2.51 µM (active) | inactive | inactive | – | – | 70.8 nM (active)
15 | CC(C)CCCC(C)C1CCC2C3C(=O)C=C4CC(O)CC[C@@]4(C)C3CC[C@@]12C (stereo partly drawn) | -2.06% (inactive) | 8.46 | 5.18 | – | inactive | – | inactive | inactive | – | – | –
16 | CC(=O)OC1CC[C@]2(C)C(CC[C@@]3(C)C2C(=O)C=C2C4C(C)C(C)CC[C@@]4(C(=O)O)CCC23C)C1(C)C (stereo partly drawn) | 0.887% (inactive) | 18.2 | 20.8 | – | 25.1 µM (active) | inactive | inactive | inactive | – | – | –
17 | C/C=C(\C)C(=O)OC1c2c(ccc3ccc(=O)oc23)OC(C)(C)C1OC(C)=O (stereo not drawn) | -20.9% (inactive) | -0.795 | -21.2 | – | 25.1 µM (active) | inactive | inactive | inactive | – | – | –
18 | CC1=CC(=O)C2C(C)(C)CCC[C@@]2(C)[C@@]1(O)CCc1ccoc1 (stereo partly drawn) | -1.73% (inactive) | 10.7 | 10.8 | – | 15.8 µM (active) | inactive | inactive | inactive | – | – | –
19 | CC(C)CCCC(C)C1CCC2C3=CC[C@@H]4CC(O)CC[C@@]4(C)C3CC[C@]21C (stereo partly drawn) | -3.72% (inactive) | 6.46 | 4.39 | – | inactive | – | inactive | – | – | – | –
20 | COc1ccc2c(c1)OC1(O)COc3cc(OC)c(OC)cc3C1=C2 (stereo not drawn) | 0.865% (inactive) | -18.4 | -15.5 | – | 7.94 µM (active) | inactive | inactive | inactive | – | – | –
21 | CC(=O)OC1CC2C(C)(C)C(=O)CC[C@]2(C)C2CC[C@@]3(C)C(c4ccoc4)OC(=O)C4OC43[C@]12C (stereo partly drawn) | 5.91% (inactive) | 22.7 | 27.2 | – | 3.98 µM (active) | inactive | inactive | inactive | – | – | –
22 | CC12CCC3c4ccc(OCc5ccccc5)cc4CCC3C1CC(O)C2O (stereo not drawn) | 3.93% (inactive) | 2.78 | 8.16 | – | inactive | – | inactive | inactive | – | – | –
